Results from PubChem BioAssay (NCATS).
Results filed as inconclusive are left out. Activity calls are given as the source filed them. Calls follow the shape of the dose curve; as a rule, active = well fitted inhibition curve with a large enough effect; inconclusive = small, poorly fitted or top-dose-only effect; inactive = flat fitted curve, though single readings scatter.

Assay: BET inhibitor-based combinations targeting novel dependencies in MECOM-rearranged (r) AML: AML-191 cell line (AID 2202236; also: nearly all actives have a fitted effect of over 35% in size)
Conditions: AML-191 viability, CellTiter-Glo luminescence, 48 h; series mostly up to 46 µM
Summary of the method: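 Viability of cells (500 per well) is scored by luminescent CellTiter-Glo at 48 hr post-dosing. Eleven-point titrations are normalized to DMSO and empty controls and reduced to AUC values.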
Potency is read from the fitted curve at half-maximal effect.

Structure (SMILES) | Potency
C/C=C/C[C@@H](C)C(=O)[C@H]1C(=O)N[C@@H](C(C)C)C(=O)N(C)CC(=O)N(C)[C@@H](CC(C)C)C(=O)N[C@@H](C(C)C)C(=O)N(C)[C@@H](CC(C)C)C(=O)N[C@@H](C)C(=O)N[C@H](C)C(=O)N(C)[C@@H](CC(C)C)C(=O)N(C)[C@@H](CC(C)C)C(=O)N(C)[C@@H](C(C)C)C(=O)N1C | 9.1 µM (active)
C=CC(=O)N1CC(N2CCN(C(=O)CNc3cc(C4(C)CC4)c(Cl)cc3O)CC2)C1 | inactive
CC[C@H](C)[C@@H]([C@@H](CC(=O)N1CCC[C@H]1[C@H](OC)[C@@H](C)C(=O)N[C@@H](Cc1ccccc1)c1nccs1)OC)N(C)C(=O)[C@@H](NC(=O)[C@H](C(C)C)N(C)C)C(C)C | inactive
Cc1nc(NC(=O)N2CCC[C@H]2C(N)=O)sc1-c1csc(C(C)(C)C)n1 | 16.6 µM (active)
C#C[C@]1(O)CC[C@H]2[C@@H]3CCc4cc(O)ccc4[C@H]3CC[C@@]21C | 14.8 µM (active)
CC(C)c1onc(-c2c(Cl)cccc2Cl)c1COc1ccc(/C=C/c2cccc(C(=O)O)c2)c(Cl)c1 | inactive
CCOc1cc(CC(=O)N[C@@H](CC(C)C)c2ccccc2N2CCCCC2)ccc1C(=O)O | inactive
CCC1CCCCN1C(=O)n1ncc(C(O)(c2ccccc2)c2ccccc2)n1 (configuration not stated) | 14.8 µM (active)
CN(C)CCNC(=O)COc1c2cccc1Cc1cccc(c1OCC(=O)NCCN(C)C)Cc1cccc(c1OCC(=O)NCCN(C)C)Cc1cccc(c1OCC(=O)NCCN(C)C)C2 | 0.428 µM (active)
COc1c(Nc2ncc(Cl)c(N[C@H]3[C@H](C(N)=O)[C@@H]4C=C[C@@H]3C4)n2)ccc2c1CCC(N1CCOCC1)CC2 (some centres not stated) | 18.6 µM (active)
COc1ccc2c(c1)[C@]1(C[C@H]1c1ccc3c(/C=C/c4ccc(CN5C[C@@H](C)O[C@@H](C)C5)cc4)n[nH]c3c1)C(=O)N2 | 0.417 µM (active)
Cc1ccc(NC(=O)[C@H]2CCCN(C(=O)c3c(C)cccc3F)[C@H]2c2ccc(NC3CCCC3)cc2)cc1C(F)(F)F | inactive
CCc1cnn2c(NCc3ccc[n+]([O-])c3)cc(N3CCCC[C@H]3CCO)nc12 | 0.0263 µM (active)
CC(=O)Nc1ccc(C(=O)NC(C)(C)C)cc1 | inactive
C[C@@]1(c2ncncc2F)NC(=O)c2cc(-c3cn[nH]c3)ccc21 | 20.9 µM (active)
CCN(C(=O)c1c(O)c2c(Cl)cccc2n(C)c1=O)c1ccccc1 | 9.34 µM (active)
CCOC(=N)c1nc2ccc3ncnc(Nc4cc(F)c(F)cc4Cl)c3c2s1 | 5.25 µM (active)
